# Laboratory results as given in PubChem BioAssay AID745 (Emory University Molecular Libraries Screening Center, 2007).
# Among all 33,000 compounds or so, about 40 (0.1%) were called active. No stated cut-off is given here; in the data, active means z-score below about -3; inactive means the rest. For the sample, actives were picked, then their nearest neighbours and some compounds at random.
# Assay: inhibitors of measles virus growth in cells, primary screen, measles RdRp inhibitor project, cell-based, single point, HTS (AID 745)
# Details: infected Vero cells, GFP fluorescence, 64 h; hits give low values
row,SMILES,z-score
1,COc1cc(C2NC(=O)N(C)C(C)=C2C(=O)OCCc2ccccc2)cc(Br)c1O (stereo unspecified),-0.63 (inactive)
2,COc1ccc(-c2c(C(F)(F)F)oc3cc(O)ccc3c2=O)cc1,0.21 (inactive)
3,Cc1ccccc1NCc1cccc([N+](=O)[O-])c1,0.03 (inactive)
4,CN(C(=O)CCn1c(=S)oc2ccccc21)C1CCCCC1,-2.69 (inactive)
5,O=C1NC(c2ccccc2)Oc2ccccc21 (stereo unspecified),-0.5 (inactive)
6,COc1cc(NC(=O)c2cc(-c3ccc(Cl)cc3)on2)c(OC)cc1Cl,-0.12 (inactive)
7,Cc1ccc(-c2cc3nc(C)cc(C(F)(F)F)n3n2)cc1,-0.75 (inactive)
8,CCOC(=O)C1CCN(c2nc(-c3cccc(C)c3)nc3ccccc23)CC1,-0.19 (inactive)
9,Cc1ccc(-n2c(SCC(=O)OCc3ccccc3)nc3c(c2=O)SCC3)cc1,-1 (inactive)
10,CCC(NS(=O)(=O)c1ccc(Oc2ccc([N+](=O)[O-])cc2)cc1)C12CC3CC(CC(C3)C1)C2 (stereo unspecified),-1.36 (inactive)
11,Nc1nnc2c(n1)-c1ccccc1C2=O,0.84 (inactive)
12,Clc1ccc(-c2ncnn2-c2cccc(Cl)c2)cc1,-0.25 (inactive)
13,Cc1nn(C)c(C)c1S(=O)(=O)Nc1ccc(C(C)C)cc1,-0.07 (inactive)
14,CCC(C(=O)NCCC(C)C)N1C(=O)CSc2ccc(C(C)(C)C)cc21 (stereo unspecified),0.55 (inactive)
15,O=C(Nc1ccc(Cl)cn1)c1ccc(-c2ccc(Cl)cc2)o1,-0.31 (inactive)
16,O=S(=O)(c1ccccc1)N1CCN(C2CC3CCC2C3)CC1 (stereo unspecified),-0.28 (inactive)
17,Cc1cc(C)cc(NC(=O)C(C)N(c2ccccc2)S(C)(=O)=O)c1 (stereo unspecified),0.11 (inactive)
18,O=P(Cc1cccc(CP(=O)(c2ccccc2)c2ccccc2)n1)(c1ccccc1)c1ccccc1,-1.8 (inactive)
19,CCCCc1ccc(C(=O)Nc2ccc3nc(N4CCN(C)CC4)cc(C)c3c2)cc1,-0.21 (inactive)
20,CSCCC1(C(=O)O)NC(c2cc(I)ccc2O)C2C(=O)N(Cc3ccccc3)C(=O)C21 (stereo unspecified),-0.74 (inactive)
21,Cc1ccc(C)c(OCCc2c(C)n[nH]c2C)c1,0 (inactive)

row,SMILES,z-score
1,COc1ccc(-c2nc3ccccc3n2Cc2ccccc2)cc1OC,0.26 (inactive)
2,O=C(c1oc(=O)c2ccccc2c1-c1ccccc1)N1CCc2ccccc21,0.81 (inactive)
3,COc1ccc(NC(=O)CN2C(=O)C3C4CCC(C4)C3C2=O)cc1 (stereo unspecified),0.52 (inactive)
4,C=CCN1C(=O)c2ccccc2Sc2ccc(C(=O)NCCOC)cc21,1.28 (inactive)
5,CN(Cc1ccccc1)C(=O)Cn1ncc2c(=O)oc3ccccc3c21,1.21 (inactive)
6,CC(C)Sc1oc(-c2ccc(F)cc2)nc1S(=O)(=O)c1ccc(Cl)cc1,-1.46 (inactive)
7,Cc1ccc(Sc2c(C)nn(C(C)(C)C)c2OC(=O)C2CCCC2)cc1,-0.01 (inactive)
8,CC(C)CC(=O)N1CCN(Cc2cccc(Cl)c2)CC1,-4 (active)
9,COC(=O)c1ccccc1Oc1c(F)c(F)nc(NCCO)c1F,-0.51 (inactive)
10,COc1cccc(C(=O)Nc2ccc3nc(N4CCCCC4)cc(C)c3c2)c1,-0.1 (inactive)
11,Cn1ncc([N+](=O)[O-])c1C#N,-0.09 (inactive)
12,CCn1cc(C(=O)Nc2cc(Cl)ccc2OC)c(=O)c2ccc(C)nc21,0.75 (inactive)
13,COC(=O)c1c(NC(=O)c2ccc(S(=O)(=O)N3CC(C)CC(C)C3)cc2)sc2c1CC(C)(C)NC2(C)C (stereo unspecified),-0.34 (inactive)
14,COc1ccccc1-c1nc2nc(C)cc(=O)n2[nH]1,-0.19 (inactive)
15,O=C(Nc1ccc(Oc2ccccc2)cc1)c1cn(-c2ccc(Cl)cc2)c(=O)c2ccccc12,-0.93 (inactive)
16,CCOC(=O)c1cnc2ccc(Cl)cc2c1Nc1ccc2c(c1)OCCO2,-0.29 (inactive)
17,CCn1cc(C(=O)NCCCN2CCCCCC2)c2cc(OC)c(OC)cc2c1=O,-0.6 (inactive)
18,Fc1ccccc1CSc1nc(NCC2CCCO2)c2ccccc2n1 (stereo unspecified),-1.9 (inactive)
19,O=C(NCc1ccccc1)c1ccc(CSCc2ccccc2Cl)o1,-0.18 (inactive)
20,COc1ccc(NC(=O)CN(c2cc(C(F)(F)F)ccc2Cl)S(=O)(=O)c2ccccc2)cc1,-0.33 (inactive)
21,O=C(NCc1ccc(F)cc1)c1ccc2c(=O)n(C3CCCC3)c(=S)[nH]c2c1,-0.53 (inactive)

row,SMILES,z-score
1,CC(=O)N1CCc2cc(S(=O)(=O)CCC(=O)Nc3ccc(C(F)(F)F)cc3)ccc21,-0.69 (inactive)
2,CC1CC(C)(C)NC(=S)N1CCC(=O)Nc1ccc(OC(F)(F)F)cc1 (stereo unspecified),-0.78 (inactive)
3,COc1ccccc1-n1c(C)nc2cc(C(=O)NCc3cccnc3)ccc21,1.95 (inactive)
4,Cc1cc(N2C(=O)c3ccccc3C2=O)ccc1Br,-1.04 (inactive)
5,COc1ccc2nc(SCc3ccc(Cl)cc3)[nH]c2c1,0.1 (inactive)
6,Cc1cc(Cl)ccc1OC1C(=O)N(c2cccc([N+](=O)[O-])c2)C1c1ccccc1Cl (stereo unspecified),-0.08 (inactive)
7,CCNS(=O)(=O)c1cc(-c2nnc(Nc3cccc(C(F)(F)F)c3)c3ccccc23)ccc1C,-0.06 (inactive)
8,COc1cc(NC(=O)c2noc3c2CCCCC3)c(OC)cc1Cl,-0.93 (inactive)
9,Cc1ccc(C(=O)Nc2ccc(Br)cn2)cc1C,-0.15 (inactive)
10,Cc1onc(-c2ccccc2)c1C(=O)N1CCN(c2ccc(OCc3ccccc3)cc2)CC1,-0.43 (inactive)
11,O=C(CN1C(=O)c2cccc3cccc1c23)N1CCCCCC1,0.09 (inactive)
12,Nc1nc2ccccc2n1CCOc1ccc([N+](=O)[O-])cc1,-0.25 (inactive)
13,CC1=C(C(=O)N2CCOCC2)C(c2cccc(Cl)c2)C2=C(CCCC2=O)N1 (stereo unspecified),0.7 (inactive)
14,CCOC(=O)c1c(O)cc2ccccc2c1O,0.14 (inactive)
15,Cc1ccc(-n2nc3c(c2NC(=O)c2ccccc2F)CS(=O)(=O)C3)c(C)c1,-0.44 (inactive)
16,Cc1cccc(C(=O)Nc2ccc(-c3nc4cc(C(C)(C)C)ccc4o3)cc2)c1,-0.77 (inactive)
17,Cc1ccc(S(=O)(=O)n2nc(OC(=O)c3ccc(F)cc3)cc2N)cc1,-1.65 (inactive)
18,O=C1CCCc2oc3c(cc(NS(=O)(=O)c4ccc(Cl)cc4)c4ccccc43)c21,-0.4 (inactive)
19,CCOc1sc2nc(C)n(CC(=O)Nc3ccc(N(C)C)cc3)c(=O)c2c1C,-1.08 (inactive)
